Experimental data as given in PubChem BioAssay (NCATS).
“And” between values parts separate entries of the source, which are not always exact repeats. Equal entries are not always repeated. Results filed as inconclusive are left out. Some structures have more than one record in an assay (separate samples or runs), and their calls can disagree. The source made the active and inactive calls. Calls follow the shape of the dose curve; as a rule, active = well fitted inhibition curve with a large enough effect; inconclusive = small, poorly fitted or top-dose-only effect; inactive = flat fitted curve, though single readings scatter.

Experiments:
[1] = tested on: HEK293; assay: Cytotoxic Profiling of Annotated Libraries Using Quantitative High-Throughput Screening (AID 1296008); settings: Five cell lines viability, CellTiter-Glo ATP luminescence, 48-72 h; max response: stronger effect = lower value
How it was run: (§1)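 Cells exposed to compounds for 48 or 72 hr at 37 degrees Celsius. Viability read as ATP-coupled luminescence with CellTiter-Glo after 10 min at room temperature.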

[2] = tested on: HaCat; assay: as above; settings: Five cell lines viability, CellTiter-Glo ATP luminescence, 48-72 h; max response: stronger effect = lower value
How it was run: as §1

[3] = tested on: KB-3-1; assay: as above; settings: Five cell lines viability, CellTiter-Glo ATP luminescence, 48-72 h; max response: stronger effect = lower value
How it was run: as §1

[4] = tested on: NIH3T3; assay: as above; settings: Five cell lines viability, CellTiter-Glo ATP luminescence, 48-72 h; max response: stronger effect = lower value
How it was run: as §1

[5] = tested on: HACAT; assay: qHTS assay to identify novel small-molecules to repurpose for Merkel cell carcinoma treatment (AID 1296009); settings: MCC and control cell lines, CellTiter-Glo viability, 72 h; series mostly up to 44.8 µM
How it was run: (§2)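 CellTiter-Glo luminescence after 72 hr compound exposure at 37 degree celsius gave cell viability. Libraries NPC and MIPE were run as 8- and 11-point dose responses; RLUs normalized to DMSO (negative) and no-cell (cytotoxicity) controls.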

[6] = tested on: MCC-13; assay: as above; settings: MCC and control cell lines, CellTiter-Glo viability, 72 h; series mostly up to 46 µM
How it was run: as §2

[7] = tested on: MCC-26; assay: as above; settings: MCC and control cell lines, CellTiter-Glo viability, 72 h; series mostly up to 46 µM
How it was run: as §2

[8] = tested on: MKL-1; assay: as above; settings: MCC and control cell lines, CellTiter-Glo viability, 72 h; series mostly up to 46 µM
How it was run: as §2

[9] = tested on: MKL-2; assay: as above; settings: MCC and control cell lines, CellTiter-Glo viability, 72 h; series mostly up to 46 µM
How it was run: as §2

[10] = tested on: HEK293T; assay: as above; settings: MCC and control cell lines, CellTiter-Glo viability, 72 h; at 44.8 µM (top of the series) unless noted
How it was run: as §2
% is scaled to controls: 0 for no effect and ±100 for the full control effect; potency is read from the fitted curve at half-maximal effect.
Also: nearly all actives have a fitted effect of over 60% in size.

O=C(CCCN1CCC(O)(c2ccc(Cl)cc2)CC1)c1ccc(F)cc1
inactive: max response [2] 2.18% | outcome [2] | max response [3] 1.13% | outcome [4] | outcome [5] | Potency [6] | Potency [7] | Potency [8] | Potency [9]
active: Potency [1] 18.8 µM | Potency [4] 21.1 µM

COc1ccc(C2CNC(=O)C2)cc1OC1CCCC1 (centres undefined)
inactive: max response [1] 0.111% | outcome [1] | max response [2] -13.7% | outcome [2] | max response [3] 0.0275% and -1.99% | max response [4] -5.87% | outcome [4] | outcome [5] | outcome [10] | Potency [6] | Potency [7] | Potency [8] | Potency [9]

CC[N+](CC)(CC)CCOc1cccc(OCC[N+](CC)(CC)CC)c1OCC[N+](CC)(CC)CC
inactive: max response [1] -0.136% | outcome [1] | max response [2] -16.7% | outcome [2] | max response [4] -12.2% | outcome [4] | outcome [5] | outcome [10] | Potency [6] | Potency [7] | Potency [8] | Potency [9]

CN1CCC(=C2c3ccccc3C=Cc3ccccc32)CC1
active: Potency [1] 10.6 µM | Potency [9] 16.8 µM
inactive: max response [2] -1.05% | outcome [2] | max response [3] 25.1% and -12.3% | max response [4] -0.507% | outcome [4] | outcome [5] | Potency [6] | Potency [8]

O=c1c(O)c(-c2ccc(O)c(O)c2)oc2cc(O)cc(O)c12
inactive: max response [1] -3.52% and -1.32% | max response [2] -5.77% and -18.7% | max response [3] 4.77% and 21.1% | max response [4] -3.23% | Potency [6] | Potency [7] | Potency [8] | Potency [9]

CCCNCC(O)COc1ccccc1C(=O)CCc1ccccc1 (centres undefined)
inactive: max response [2] -2.94% | outcome [2] | max response [4] -20.3% and -9.95% | outcome [5] | Potency [6] | Potency [8] | Potency [9]
active: Potency [1] 21.1 µM

CN1CCN(C2=Nc3cc(Cl)ccc3Nc3ccccc32)CC1
active: Potency [1] 13.3 µM
inactive: max response [2] 2.26% | max response [3] 6.37% | outcome [4] | Potency [6] | Potency [7] | Potency [8] | Potency [9]

CC(C)(Oc1ccc(C2CC2(Cl)Cl)cc1)C(=O)O (centres undefined)
inactive: max response [1] -10.2% | max response [2] -0.292% | outcome [2] | outcome [3] | outcome [4] | outcome [5] | Potency [6] | Potency [7] | Potency [8] | Potency [9]

Cc1ccc(C(=O)Nc2ccc(S(=O)(=O)O)c3cc(S(=O)(=O)O)cc(S(=O)(=O)O)c23)cc1NC(=O)c1cccc(NC(=O)Nc2cccc(C(=O)Nc3cc(C(=O)Nc4ccc(S(=O)(=O)O)c5cc(S(=O)(=O)O)cc(S(=O)(=O)O)c45)ccc3C)c2)c1
inactive: outcome [1] | outcome [2] | max response [3] 9.63% and 6.6% | max response [4] -7.7% | outcome [4] | outcome [5] | outcome [10] | Potency [6] | Potency [7] | Potency [8] | Potency [9]

Cc1cc(C(C)(C)C)cc(C)c1CC1=NCCN1
inactive: max response [1] -19.6% and -11.6% | outcome [2] inactive; activator | max response [3] 3.71% and 6.55% | max response [4] -2.36% | outcome [4] | outcome [5] inactive; activator | Potency [6] | Potency [7] | Potency [8] | Potency [9]

CCOC(=O)Nc1ccc(NCc2ccc(F)cc2)nc1N
inactive: max response [1] -4.26% | max response [2] -2.04% and -3.24% | max response [3] -2.17% and -13.9% and -5.9% | max response [4] 4.91% | outcome [4] | Potency [6] | Potency [7] | Potency [8] | Potency [9]

C[C@H]1c2cccc(O)c2C(O)=C2C(=O)[C@]3(O)C(O)=C(C(N)=O)C(=O)[C@@H](N(C)C)[C@@H]3[C@@H](O)[C@@H]21
inactive: max response [1] -8.48% | outcome [2] | max response [3] 10.8% and -8.7% | max response [4] 1.59% | outcome [4] | outcome [5] | Potency [6] | Potency [8] | Potency [9]

CC[C@@]1(O)C(=O)OCc2c1cc1n(c2=O)Cc2cc3c(CN(C)C)c(O)ccc3nc2-1
active: Potency [1] 372 nM and 517 nM | Potency [2] 1.05 µM and 1.46 µM | Potency [3] 5.9 µM and 3.26 µM | Potency [4] 1.68 µM and 1.32 µM and 2.06 µM | Potency [6] 94.4 nM and 132 nM | Potency [8] 21.1 nM and 93.5 nM | Potency [9] 4.2 nM and 13.2 nM

O=C1c2c(O)ccc(O)c2C(=O)c2c(NCCNCCO)ccc(NCCNCCO)c21
active: Potency [1] 37.2 nM and 15 nM | Potency [2] 264 nM | Potency [3] 296 nM | Potency [4] 59 nM and 21.1 nM | Potency [6] 935 nM and 750 nM | Potency [7] 1.87 µM and 596 nM | Potency [8] 105 nM and 6 nM | Potency [9] 0.006 µM

O=c1c(-c2ccc(O)cc2)coc2cc(O)cc(O)c12
inactive: max response [1] -3.7% | max response [2] 0.82% | outcome [2] | max response [4] -9.8% and -21.1% | outcome [5] | Potency [6] | Potency [7] | Potency [8] | Potency [9]

CC(CCc1ccc(O)cc1)NCCc1ccc(O)c(O)c1 (centres undefined)
active: Potency [8] 7.5 µM | Potency [9] 23.5 µM and 11.9 µM
inactive: max response [1] -19% | max response [2] 0.349% | outcome [2] | max response [3] -2.1% | max response [4] -1.03% and 1.16% | outcome [5] | Potency [6]

CN(C)CCC=C1c2ccccc2C=Cc2ccccc21
inactive: outcome [2] | max response [3] -7.06% and -14.3% | max response [4] -0.444% | outcome [5] | Potency [6] | Potency [8]
active: Potency [1] 26.4 µM

CN(CCOc1ccc(NS(C)(=O)=O)cc1)CCc1ccc(NS(C)(=O)=O)cc1
inactive: outcome [1] | max response [2] 2.47% | outcome [2] | max response [3] -3.43% | outcome [4] | outcome [5] | outcome [10] | Potency [6] | Potency [8] | Potency [9]

Clc1ccc(C(c2ccccc2Cl)C(Cl)Cl)cc1 (centres undefined)
inactive: max response [1] -1.26% | max response [2] -1.22% | outcome [2] | max response [3] -10.1% and -1.61% | max response [4] -2.6% and -1.15% | outcome [5] | Potency [6] | Potency [8] | Potency [9]

COc1ccc(CCN(C)CCCC(C#N)(c2ccc(OC)c(OC)c2)C(C)C)cc1OC (centres undefined)
inactive: max response [1] -14.8% | max response [2] -28.3% | outcome [2] | max response [3] -13.1% and 17.7% | max response [4] -15.4% and 3.75% | outcome [5] | Potency [6] | Potency [7] | Potency [8] | Potency [9]

CC(C)NCC(O)COc1ccc(CCOCC2CC2)cc1 (centres undefined)
inactive: max response [1] -0.0868% and -3.99% | max response [2] 2.43% | outcome [2] | max response [4] 2.13% and -7.76% | outcome [5] | Potency [6] | Potency [7] | Potency [8] | Potency [9]

COC(=O)Nc1nc2ccc(C(=O)c3cccs3)cc2[nH]1
active: Potency [1] 0.0944 µM | Potency [3] 16.6 nM and 231 nM | Potency [4] 0.168 µM | Potency [6] 148 nM and 266 nM | Potency [7] 132 nM
inactive: max response [2] 3.37% and -11.6%

CN(C)c1nc(N(C)C)nc(N(C)C)n1
inactive: max response [1] -4.81% and -7.03% | max response [2] -7.57% and -4.4% | max response [3] 0.844% and 0.45% | max response [4] 1.4% and 1.9% | Potency [6] | Potency [7] | Potency [8] | Potency [9]

Cn1c(=O)c2c(ncn2C)n(C)c1=O
inactive: max response [1] -13.2% and 0.976% | max response [2] 1.8% and -12.8% | max response [3] 3.75% | max response [4] -9.99% and -2.17% | Potency [6] | Potency [8] | Potency [9]

Cc1ccccc1N1C(=O)c2cc(S(N)(=O)=O)c(Cl)cc2NC1C (centres undefined)
inactive: outcome [1] | max response [2] 0.851% | outcome [2] | max response [4] 4.24% | outcome [4] | outcome [5] | outcome [10] | Potency [6] | Potency [8] | Potency [9]

CC(=O)OCC(CCn1cnc2cnc(N)nc21)COC(C)=O
inactive: outcome [1] | max response [2] 1.33% and 3.92% | max response [3] 12.3% and 3.49% | max response [4] 3.32% | outcome [4] | outcome [10] | Potency [6] | Potency [8] | Potency [9]

Cc1cnc(C(=O)NCCc2ccc(S(=O)(=O)NC(=O)NC3CCCCC3)cc2)cn1
inactive: max response [1] -14.8% | max response [2] 0.0058% | outcome [2] | max response [4] 4.64% and -13.5% | outcome [5] | Potency [6] | Potency [8] | Potency [9]

CS(=O)(=O)CCNCc1ccc(-c2ccc3ncnc(Nc4ccc(OCc5cccc(F)c5)c(Cl)c4)c3c2)o1
active: Potency [1] 4.18 µM and 6.68 µM and 9.2 µM | Potency [2] 46.9 nM and 266 nM | Potency [9] 11.9 µM
inactive: max response [3] 0.0192% | max response [4] -52.4% | Potency [6] | Potency [7] | Potency [8]

CN1CCN(CCCN2c3ccccc3Sc3ccc(Cl)cc32)CC1
inactive: max response [2] 0.937% | outcome [2] | max response [4] -25.1% | outcome [5] | Potency [6] | Potency [7]
active: Potency [1] 14.8 µM | Potency [8] 16.6 µM | Potency [9] 11.8 µM

CS(=O)(=O)Nc1ccc([N+](=O)[O-])cc1Oc1ccccc1
inactive and 14.8 µM (active): Potency [9]
inactive: max response [1] -3.19% | max response [2] 1.46% | max response [3] 0.301% and -0.592% | max response [4] 4.35% and -5.34% | Potency [6] | Potency [7] | Potency [8]

COc1nc(C)nc(Cl)c1NC1=NCCN1
inactive: max response [1] -5.08% and -4.05% | outcome [2] | max response [3] 11.6% and 7.19% | max response [4] -2.5% and 2.31% | outcome [5] | Potency [6] | Potency [8] | Potency [9]

CCN1CCCC1CNC(=O)c1cc(S(=O)(=O)CC)c(N)cc1OC (centres undefined)
inactive: max response [1] -9.52% and 2.43% | max response [2] -3.32% | outcome [2] | max response [4] 4.99% | outcome [4] | outcome [5] | Potency [6] | Potency [8] | Potency [9]

CCCCc1oc2ccccc2c1C(=O)c1cc(I)c(OCCN(CC)CC)c(I)c1
inactive: outcome [2] | max response [3] -16.7% and -5.99% and -5.01% | max response [4] -21.3% and -20.5% | outcome [5] | Potency [6]
active: Potency [1] 23.5 µM | Potency [9] 13.3 µM
